Common to all, as to assay: DAPPL (digital affinity profiling via proximity ligation, sequencing); 10 mM Tris-HCl pH 7.5, 50 mM NaCl, 1 mM DTT, 4% glycerol, room temperature, 30 min; GST-TFs on glutathione beads, 16-mer random dsDNA library, 0.1% formaldehyde crosslink after washing; high values mean tight binding
Holding throughout (settings): protein: recombinant; tags: N-terminal GST; dsDNA, one strand shown

For one assay, the target named is T1, FLI1 (Homo sapiens, UniProt Q01543 1-452).
T1 sequence: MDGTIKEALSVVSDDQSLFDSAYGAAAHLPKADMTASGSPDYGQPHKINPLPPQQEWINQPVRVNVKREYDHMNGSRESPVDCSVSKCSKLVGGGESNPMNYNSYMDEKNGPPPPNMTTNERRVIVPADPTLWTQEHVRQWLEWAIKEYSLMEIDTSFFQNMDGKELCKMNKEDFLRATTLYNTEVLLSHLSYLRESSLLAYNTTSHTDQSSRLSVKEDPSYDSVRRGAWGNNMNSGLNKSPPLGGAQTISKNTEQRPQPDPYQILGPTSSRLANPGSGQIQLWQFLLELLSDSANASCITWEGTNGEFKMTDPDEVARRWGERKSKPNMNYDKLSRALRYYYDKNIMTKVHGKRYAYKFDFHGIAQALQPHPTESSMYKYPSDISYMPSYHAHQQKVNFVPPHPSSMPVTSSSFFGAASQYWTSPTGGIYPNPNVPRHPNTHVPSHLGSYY
Put shortly:
(§1)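 Pools of DNA-barcoded human transcription factors, expressed in yeast as GST fusions on glutathione beads and combined with a tag-only sample, were incubated with 200 nmole of a 16-mer random double-stranded DNA library. Incubation took 30 min at room temperature in Tris/NaCl/DTT/glycerol buffer and was followed by washing, 0.1% formaldehyde crosslinking, proximity ligation (BsaI/T4 ligase, 1 h, 37 °C), PCR amplification and sequencing on an Illumina NextSeq500. Binding signal is the ratio of a hexamer's read frequency for a factor to its frequency for the tag-only sample.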

The next assay addresses T2, ELK1 (Homo sapiens, UniProt P19419 1-428).
T2 sequence: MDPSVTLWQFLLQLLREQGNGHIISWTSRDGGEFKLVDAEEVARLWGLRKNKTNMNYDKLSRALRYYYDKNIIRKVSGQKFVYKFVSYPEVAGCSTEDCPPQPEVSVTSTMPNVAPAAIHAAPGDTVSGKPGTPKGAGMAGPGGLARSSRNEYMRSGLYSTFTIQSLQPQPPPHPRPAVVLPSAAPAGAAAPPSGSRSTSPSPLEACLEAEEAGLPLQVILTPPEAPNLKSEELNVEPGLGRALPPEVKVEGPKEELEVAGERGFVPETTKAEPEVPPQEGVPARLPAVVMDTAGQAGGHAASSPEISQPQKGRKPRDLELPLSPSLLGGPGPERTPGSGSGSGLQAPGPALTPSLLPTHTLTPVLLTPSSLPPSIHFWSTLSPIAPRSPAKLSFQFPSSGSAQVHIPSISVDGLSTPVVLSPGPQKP
Put shortly:
as §1

The next assay addresses T3, GABPA (Homo sapiens, UniProt Q06546 1-454).
T3 sequence: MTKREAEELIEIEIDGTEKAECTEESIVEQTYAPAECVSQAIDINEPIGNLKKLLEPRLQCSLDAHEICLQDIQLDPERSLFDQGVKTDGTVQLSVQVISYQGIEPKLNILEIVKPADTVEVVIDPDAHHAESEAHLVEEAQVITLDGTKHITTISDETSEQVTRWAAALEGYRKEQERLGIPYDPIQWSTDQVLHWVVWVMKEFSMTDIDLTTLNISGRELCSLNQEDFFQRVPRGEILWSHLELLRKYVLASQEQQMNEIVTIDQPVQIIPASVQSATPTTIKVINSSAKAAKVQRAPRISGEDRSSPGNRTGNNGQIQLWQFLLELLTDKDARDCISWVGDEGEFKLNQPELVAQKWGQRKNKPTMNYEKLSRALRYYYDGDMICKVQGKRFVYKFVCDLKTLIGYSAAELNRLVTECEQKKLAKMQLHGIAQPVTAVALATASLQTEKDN
In short, it runs like this: as §1

The target of another assay is T4, ERG (Homo sapiens, UniProt P11308 1-479).
T4 sequence: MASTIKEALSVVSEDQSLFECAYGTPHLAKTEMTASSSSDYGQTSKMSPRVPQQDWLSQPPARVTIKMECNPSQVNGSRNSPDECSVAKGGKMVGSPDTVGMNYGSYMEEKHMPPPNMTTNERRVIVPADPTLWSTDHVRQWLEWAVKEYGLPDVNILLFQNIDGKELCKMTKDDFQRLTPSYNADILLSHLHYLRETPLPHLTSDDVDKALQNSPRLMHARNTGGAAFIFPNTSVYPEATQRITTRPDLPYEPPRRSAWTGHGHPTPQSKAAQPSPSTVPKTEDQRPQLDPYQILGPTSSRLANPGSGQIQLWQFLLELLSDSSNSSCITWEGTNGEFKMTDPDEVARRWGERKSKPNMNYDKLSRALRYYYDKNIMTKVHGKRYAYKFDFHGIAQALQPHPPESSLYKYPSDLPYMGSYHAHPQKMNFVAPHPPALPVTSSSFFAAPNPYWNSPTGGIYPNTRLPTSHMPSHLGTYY
In short, it runs like this:
as §1

The next assay deals with ELF1 (Homo sapiens, UniProt P32519 1-619). In short, it runs like this: as §1
Chain of ELF1 (P32519 whole entry): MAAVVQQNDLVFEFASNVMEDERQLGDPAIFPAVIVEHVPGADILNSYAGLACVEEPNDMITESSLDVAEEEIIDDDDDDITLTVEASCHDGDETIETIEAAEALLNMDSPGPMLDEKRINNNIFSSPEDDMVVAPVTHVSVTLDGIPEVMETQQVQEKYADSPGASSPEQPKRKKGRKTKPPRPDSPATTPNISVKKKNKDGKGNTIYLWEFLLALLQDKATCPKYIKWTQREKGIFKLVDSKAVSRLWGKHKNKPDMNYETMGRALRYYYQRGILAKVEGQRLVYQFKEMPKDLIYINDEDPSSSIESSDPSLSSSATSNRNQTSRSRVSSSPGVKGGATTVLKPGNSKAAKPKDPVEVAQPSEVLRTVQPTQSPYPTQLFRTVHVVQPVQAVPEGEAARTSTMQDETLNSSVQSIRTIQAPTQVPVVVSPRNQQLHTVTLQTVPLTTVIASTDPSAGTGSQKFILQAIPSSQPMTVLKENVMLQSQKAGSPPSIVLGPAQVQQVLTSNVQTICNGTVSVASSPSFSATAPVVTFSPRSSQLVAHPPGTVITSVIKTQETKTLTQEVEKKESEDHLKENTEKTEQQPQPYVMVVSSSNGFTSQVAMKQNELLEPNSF
The next assay has as its target T5, EHF (Homo sapiens, UniProt Q9NZC4 1-300).
T5 sequence: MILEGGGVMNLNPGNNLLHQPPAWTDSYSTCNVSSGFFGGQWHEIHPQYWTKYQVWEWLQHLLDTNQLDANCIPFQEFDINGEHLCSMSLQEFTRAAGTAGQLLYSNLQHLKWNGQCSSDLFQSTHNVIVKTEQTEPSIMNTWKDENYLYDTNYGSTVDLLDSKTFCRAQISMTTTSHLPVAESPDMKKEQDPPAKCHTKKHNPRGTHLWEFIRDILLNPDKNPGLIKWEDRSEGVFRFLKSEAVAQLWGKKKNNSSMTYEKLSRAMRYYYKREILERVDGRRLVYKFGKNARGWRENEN
In short, it runs like this:
as §1

The next assay addresses SPI1 (Homo sapiens, UniProt P17947 1-270). Put shortly:
as §1

The target of another assay is T6, FEV (Homo sapiens, UniProt Q99581 1-238).
T6 sequence: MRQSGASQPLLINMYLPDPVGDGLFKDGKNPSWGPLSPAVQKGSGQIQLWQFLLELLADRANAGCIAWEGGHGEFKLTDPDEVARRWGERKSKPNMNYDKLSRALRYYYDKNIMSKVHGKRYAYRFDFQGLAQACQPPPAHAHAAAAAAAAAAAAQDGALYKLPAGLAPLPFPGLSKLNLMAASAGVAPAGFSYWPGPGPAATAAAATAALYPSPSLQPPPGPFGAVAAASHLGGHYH
Put shortly:
as §1

Another assay has as its target ETV5 (Homo sapiens, UniProt P41161 1-510). In short, it runs like this: as §1
In the next assay the target is T7, SPIC (Homo sapiens, UniProt Q8N5J4 1-248).
T7 sequence: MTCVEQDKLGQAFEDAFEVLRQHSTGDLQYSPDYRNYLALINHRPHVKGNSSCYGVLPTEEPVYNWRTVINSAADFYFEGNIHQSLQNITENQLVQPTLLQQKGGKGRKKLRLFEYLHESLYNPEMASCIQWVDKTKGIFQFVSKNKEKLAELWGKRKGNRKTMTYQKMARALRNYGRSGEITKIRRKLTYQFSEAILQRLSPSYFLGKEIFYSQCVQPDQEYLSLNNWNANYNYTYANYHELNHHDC
In short, it runs like this:
as §1

A further assay concerns the target ELF4 (Homo sapiens, UniProt Q99607 1-663). Put shortly:
as §1

The target of another assay is ETV1 (Homo sapiens, UniProt P50549 1-477). In short, it runs like this: as §1
Chain of ETV1 (P50549 whole entry): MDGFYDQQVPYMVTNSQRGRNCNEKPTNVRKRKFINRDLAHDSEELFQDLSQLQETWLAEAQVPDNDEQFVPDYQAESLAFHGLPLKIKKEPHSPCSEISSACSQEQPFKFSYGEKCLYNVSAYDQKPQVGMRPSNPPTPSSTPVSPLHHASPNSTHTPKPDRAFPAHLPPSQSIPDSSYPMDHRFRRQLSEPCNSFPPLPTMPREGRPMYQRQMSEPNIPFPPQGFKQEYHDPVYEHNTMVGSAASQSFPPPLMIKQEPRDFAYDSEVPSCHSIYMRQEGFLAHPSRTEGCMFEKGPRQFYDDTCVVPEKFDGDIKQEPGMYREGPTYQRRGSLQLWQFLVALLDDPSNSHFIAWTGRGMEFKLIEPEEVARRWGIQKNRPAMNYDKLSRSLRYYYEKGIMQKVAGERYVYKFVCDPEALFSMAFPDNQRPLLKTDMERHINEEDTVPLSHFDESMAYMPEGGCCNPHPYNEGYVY
Another assay has as its target T8, ERF (Homo sapiens, UniProt P50548 1-548).
T8 sequence: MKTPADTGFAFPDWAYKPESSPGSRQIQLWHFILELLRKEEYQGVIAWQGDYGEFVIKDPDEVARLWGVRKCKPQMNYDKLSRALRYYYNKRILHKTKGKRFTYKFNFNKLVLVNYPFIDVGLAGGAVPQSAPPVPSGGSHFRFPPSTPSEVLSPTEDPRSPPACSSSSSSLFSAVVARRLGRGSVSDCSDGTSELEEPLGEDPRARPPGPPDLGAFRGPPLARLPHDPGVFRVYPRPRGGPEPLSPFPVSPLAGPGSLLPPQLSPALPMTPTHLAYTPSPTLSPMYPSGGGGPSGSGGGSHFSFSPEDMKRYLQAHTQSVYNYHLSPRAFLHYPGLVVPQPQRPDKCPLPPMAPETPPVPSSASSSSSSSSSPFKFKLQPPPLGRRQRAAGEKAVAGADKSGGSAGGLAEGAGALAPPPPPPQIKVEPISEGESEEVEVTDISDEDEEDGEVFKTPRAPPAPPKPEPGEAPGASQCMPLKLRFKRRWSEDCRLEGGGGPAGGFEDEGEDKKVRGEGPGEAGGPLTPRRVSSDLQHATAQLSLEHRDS
Put shortly: as §1

The target in another assay is T9, ETV3L (Homo sapiens, UniProt Q6ZN32 1-361).
T9 sequence: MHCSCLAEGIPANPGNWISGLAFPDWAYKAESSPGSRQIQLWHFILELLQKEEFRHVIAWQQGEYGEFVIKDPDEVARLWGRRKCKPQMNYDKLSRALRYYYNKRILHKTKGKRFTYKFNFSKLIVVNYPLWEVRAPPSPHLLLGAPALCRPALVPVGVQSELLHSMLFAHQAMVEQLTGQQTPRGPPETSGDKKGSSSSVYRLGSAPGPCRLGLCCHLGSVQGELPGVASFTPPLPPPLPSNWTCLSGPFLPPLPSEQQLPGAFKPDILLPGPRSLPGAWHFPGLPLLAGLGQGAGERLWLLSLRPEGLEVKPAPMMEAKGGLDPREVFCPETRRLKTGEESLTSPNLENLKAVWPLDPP
In short, it runs like this: as §1

The target of another assay is T10, ETS2 (Homo sapiens, UniProt P15036 1-469).
T10 sequence: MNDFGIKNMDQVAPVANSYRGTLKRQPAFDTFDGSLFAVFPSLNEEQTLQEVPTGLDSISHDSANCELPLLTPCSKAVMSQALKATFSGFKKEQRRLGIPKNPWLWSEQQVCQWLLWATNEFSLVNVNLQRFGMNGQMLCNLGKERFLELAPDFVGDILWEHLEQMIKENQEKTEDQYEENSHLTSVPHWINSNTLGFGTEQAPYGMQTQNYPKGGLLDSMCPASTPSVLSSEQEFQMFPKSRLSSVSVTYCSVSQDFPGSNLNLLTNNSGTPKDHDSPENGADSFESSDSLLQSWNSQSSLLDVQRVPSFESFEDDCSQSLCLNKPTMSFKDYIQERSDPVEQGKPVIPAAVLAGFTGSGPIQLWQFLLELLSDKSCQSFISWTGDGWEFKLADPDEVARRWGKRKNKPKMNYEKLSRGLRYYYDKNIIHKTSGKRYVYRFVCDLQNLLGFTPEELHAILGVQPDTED
Put shortly:
as §1

A further assay addresses T11, ELF5 (Homo sapiens, UniProt Q9UKW6-2 1-255).
T11 sequence: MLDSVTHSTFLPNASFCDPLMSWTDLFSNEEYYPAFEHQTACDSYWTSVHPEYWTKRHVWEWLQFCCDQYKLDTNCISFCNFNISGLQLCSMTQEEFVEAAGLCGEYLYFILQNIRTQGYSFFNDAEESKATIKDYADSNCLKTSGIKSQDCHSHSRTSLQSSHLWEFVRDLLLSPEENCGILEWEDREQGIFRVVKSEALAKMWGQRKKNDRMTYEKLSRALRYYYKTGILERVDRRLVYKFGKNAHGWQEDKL
Put shortly:
as §1

A further assay concerns the target T12, ETV3 (Homo sapiens, UniProt P41162-2 1-143).
T12 sequence: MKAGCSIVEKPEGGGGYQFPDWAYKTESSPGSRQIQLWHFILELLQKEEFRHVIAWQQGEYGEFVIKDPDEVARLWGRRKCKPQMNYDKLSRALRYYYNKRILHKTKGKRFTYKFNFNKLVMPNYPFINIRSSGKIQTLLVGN
In short, it runs like this:
as §1

The next assay concerns the target ETV6 (Homo sapiens, UniProt P41212 1-452). In short, it runs like this:
as §1

For the next assay, the target named is SPIB (Homo sapiens, UniProt Q01892 1-262). Put shortly: as §1
Chain of SPIB (Q01892 whole entry): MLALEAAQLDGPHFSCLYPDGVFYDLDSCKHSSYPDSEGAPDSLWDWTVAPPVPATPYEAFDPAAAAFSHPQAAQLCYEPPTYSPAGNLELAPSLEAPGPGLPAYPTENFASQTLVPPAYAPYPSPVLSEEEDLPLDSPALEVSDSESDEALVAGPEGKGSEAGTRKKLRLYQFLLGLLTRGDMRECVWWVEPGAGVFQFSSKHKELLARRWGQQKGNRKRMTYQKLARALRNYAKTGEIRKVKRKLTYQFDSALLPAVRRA

Chain of ETV5 (P41161 whole entry): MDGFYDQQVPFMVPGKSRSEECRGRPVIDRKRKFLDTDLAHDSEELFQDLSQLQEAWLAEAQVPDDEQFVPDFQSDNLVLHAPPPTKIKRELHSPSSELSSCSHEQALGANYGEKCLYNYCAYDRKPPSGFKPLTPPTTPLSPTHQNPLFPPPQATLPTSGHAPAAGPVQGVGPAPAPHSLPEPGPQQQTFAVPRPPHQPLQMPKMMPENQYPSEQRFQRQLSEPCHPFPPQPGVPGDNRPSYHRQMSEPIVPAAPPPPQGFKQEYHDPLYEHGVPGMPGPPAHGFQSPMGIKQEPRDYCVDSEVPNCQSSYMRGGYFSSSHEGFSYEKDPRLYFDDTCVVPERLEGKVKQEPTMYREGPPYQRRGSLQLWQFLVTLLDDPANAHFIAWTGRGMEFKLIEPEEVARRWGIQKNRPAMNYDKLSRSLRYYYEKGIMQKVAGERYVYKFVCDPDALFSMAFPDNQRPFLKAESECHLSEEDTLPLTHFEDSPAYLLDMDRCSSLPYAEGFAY
Chain of ELF4 (Q99607 whole entry): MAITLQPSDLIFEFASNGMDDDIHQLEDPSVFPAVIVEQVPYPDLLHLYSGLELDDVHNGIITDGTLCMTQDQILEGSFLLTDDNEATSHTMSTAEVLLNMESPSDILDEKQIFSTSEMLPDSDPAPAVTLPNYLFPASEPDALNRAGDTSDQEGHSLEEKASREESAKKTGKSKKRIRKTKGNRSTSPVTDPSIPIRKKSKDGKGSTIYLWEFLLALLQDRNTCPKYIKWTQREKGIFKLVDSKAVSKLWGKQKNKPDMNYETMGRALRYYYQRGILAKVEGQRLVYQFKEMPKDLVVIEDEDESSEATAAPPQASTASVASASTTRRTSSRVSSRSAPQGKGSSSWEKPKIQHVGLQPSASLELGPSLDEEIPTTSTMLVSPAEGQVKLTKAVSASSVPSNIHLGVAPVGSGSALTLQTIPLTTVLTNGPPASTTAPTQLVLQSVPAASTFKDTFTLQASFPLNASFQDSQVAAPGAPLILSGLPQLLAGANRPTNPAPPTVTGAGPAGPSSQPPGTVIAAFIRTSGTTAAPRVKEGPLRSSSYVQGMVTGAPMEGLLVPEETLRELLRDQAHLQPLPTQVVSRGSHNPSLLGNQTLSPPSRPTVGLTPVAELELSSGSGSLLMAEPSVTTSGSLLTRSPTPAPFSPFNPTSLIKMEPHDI
Chain of ETV6 (P41212 whole entry): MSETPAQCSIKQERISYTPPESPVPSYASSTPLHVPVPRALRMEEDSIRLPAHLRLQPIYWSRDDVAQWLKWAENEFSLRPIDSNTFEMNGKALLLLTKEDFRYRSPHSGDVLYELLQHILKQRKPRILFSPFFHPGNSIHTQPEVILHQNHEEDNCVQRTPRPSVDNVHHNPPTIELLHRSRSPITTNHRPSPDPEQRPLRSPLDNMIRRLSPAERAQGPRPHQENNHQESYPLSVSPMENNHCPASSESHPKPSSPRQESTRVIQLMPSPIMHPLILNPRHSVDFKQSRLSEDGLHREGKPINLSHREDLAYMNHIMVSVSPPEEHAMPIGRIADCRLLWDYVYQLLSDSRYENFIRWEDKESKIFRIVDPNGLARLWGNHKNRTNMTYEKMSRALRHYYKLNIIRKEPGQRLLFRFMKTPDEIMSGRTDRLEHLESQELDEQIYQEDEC

GTACGC: the binding signal was 1.05 fold enrichment (6-mer frequency, TF over GST control) in the assay with FLI1; 1.03 fold enrichment (6-mer frequency, TF over GST control) with ELK1; 1.04 fold enrichment (6-mer frequency, TF over GST control) with GABPA; 1.09 fold enrichment (6-mer frequency, TF over GST control) in the assay with ERG; 1.05 fold enrichment (6-mer frequency, TF over GST control) with ELF1; 1.03 fold enrichment (6-mer frequency, TF over GST control) with EHF. Further, the binding signal is 1.05 fold enrichment (6-mer frequency, TF over GST control) with SPI1; 1.1 fold enrichment (6-mer frequency, TF over GST control) with FEV; 1.08 fold enrichment (6-mer frequency, TF over GST control) with ETV5; 1.2 fold enrichment (6-mer frequency, TF over GST control) in the assay with SPIC; 1.05 fold enrichment (6-mer frequency, TF over GST control) in the assay with ELF4; 1.09 fold enrichment (6-mer frequency, TF over GST control) with ETV1. In addition, the binding signal in the assay with ERF was 1.05 fold enrichment (6-mer frequency, TF over GST control); in the assay with ETV3L, 1.11 fold enrichment (6-mer frequency, TF over GST control); with ETS2, 1.06 fold enrichment (6-mer frequency, TF over GST control); with ELF5 it was 1.06 fold enrichment (6-mer frequency, TF over GST control); with ETV3 it was 1.14 fold enrichment (6-mer frequency, TF over GST control); with ETV6, 1.07 fold enrichment (6-mer frequency, TF over GST control).
For GGACTC, the binding signal was 1.08 fold enrichment (6-mer frequency, TF over GST control) with FLI1; 1.07 fold enrichment (6-mer frequency, TF over GST control) in the assay with GABPA; 1.09 fold enrichment (6-mer frequency, TF over GST control) with ELF1; 1.12 fold enrichment (6-mer frequency, TF over GST control) with EHF; 1.05 fold enrichment (6-mer frequency, TF over GST control) in the assay with SPIB; 1.08 fold enrichment (6-mer frequency, TF over GST control) with ETV5. Further, the binding signal in the assay with SPIC is 1.01 fold enrichment (6-mer frequency, TF over GST control); with ELF4, 1.13 fold enrichment (6-mer frequency, TF over GST control); with ETV1, 1.07 fold enrichment (6-mer frequency, TF over GST control); in the assay with ETV3L, 1.03 fold enrichment (6-mer frequency, TF over GST control); in the assay with ETV3 it was 1.08 fold enrichment (6-mer frequency, TF over GST control).

Source of the values: article PMC7862700, “An all-to-all approach to the identification of sequence-specific readers for epigenetic DNA modifications on cytosine”.
